Source: the supplement of paper PMC7156485
± gives the standard deviation of the averaged measurements.

How the values were obtained:
Settings in all cases: concentration: 10 µM; 24 h
[1] = test system: HCC1569; assay: cell number relative to DMSO (% of DMSO); higher = more cells (less growth inhibition / toxicity)
Outline: (§1)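 Using 384-well plates with 800 cells per well in RPMI plus 10% FBS, HCC1569 and TDF cells were exposed to compounds at 10 µM, in triplicate, for 24 h at 37 °C. Imaging of six fields per well at ×10 followed H1.0 and DAPI staining. The reported quantity, H1.0 nuclear intensity or cell number, is a median of replicates given as percent of the plate control, and HCC1569 values were smoothed for positional effects.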

[2] = test system: TDF; assay: as above
Outline: as §1

[3] = test system: TDF; assay: H1.0 immunofluorescence intensity relative to DMSO (% of DMSO); higher = stronger H1.0 induction, active = 120 or more
Outline: as §1

[4] = test system: HCC1569; assay: H1.0 immunofluorescence intensity relative to DMSO (% of DMSO); higher = stronger H1.0 induction, active = 140 or more
Outline: as §1
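For H1.0 immunofluorescence intensity relative to DMSO in this document: TDF is a line of transformed human dermal fibroblasts of mesenchymal origin.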
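For cell number relative to DMSO in this document: TDF denotes transformed human dermal fibroblasts of mesenchymal origin.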

Row | SMILES | cell number [1] | cell number [2] | H1.0 immunofluorescence intensity [3] | H1.0 immunofluorescence intensity [4]
1 | Cc1cc(C(=O)Nc2cccc(C(=O)Nc3cccc(C(F)(F)F)c3)c2)on1 | 100 | 104 | 99.6 (inactive) | 113 (inactive)
2 | CN(Cc1cc(Br)cc(Br)c1N)C1CCCCC1 [Bromhexine] | 98.8 | 110 | 88.6 (inactive) | 123 (inactive)
3 | CC=CCC=CCCC(=O)C1OC1C(N)=O (stereo not given) [Cerulenin] | 92.6 | 91.5 | 97.8 (inactive) | 111 (inactive)
4 | CCCCCC=CCC=CCC=CCCCCCCC(=O)OC(COCCCCCCCCCCCCCCCC)COP(=O)([O-])OCC[N+](C)(C)C (stereo not given) | 101 | 98.5 | 96.6 (inactive) | 96.9 (inactive)
5 | OC1C=C2CCN3Cc4cc5c(cc4C(C1O)C23)OCO5 (stereo not given) [Lycorine] | 67.4 | 53.3 | 120 (inactive) | 180 (active)
6 | CCCCCCCCCCC1=C(C)C(=O)C(OC)=C(OC)C1=O [Decylubiquinone] | 101 | 89.2 | 94.8 (inactive) | 91.8 (inactive)
7 | CCCCCCCCCCCCCC=CC(O)C(CO)NC(=O)CCCCCCC (stereo not given) [C8 Ceramide] | 102 | 99.5 | 101 (inactive) | 99.8 (inactive)
8 | CC1c2cccc(O)c2C(O)=C2C(=O)C3(O)C(O)=C(C(N)=O)C(=O)C(N(C)C)C3C(O)C21 (stereo not given) [Doxycycline] | 101 | 93.9 | 108 (inactive) | 115 (inactive)
9 | CCCCCCCCCCCCCCCC(=O)OCC(COP(=O)(O)O)OC(=O)CCCCCCCCCCCCCCC (stereo not given) [Dipalmitoylphosphatidic acid] | 94.8 | 107 | 89.8 (inactive) | 107 (inactive)
10 | CN(C)CCC=C1c2ccccc2CCc2ccccc21.Cl [Amitriptyline hydrochloride] | 100 | 100 | 104 (inactive) | 94.1 (inactive)
11 | CCCNCC(O)COc1ccccc1C(=O)CCc1ccccc1 (stereo not given) [Propafenone] | 103 | 101 | 92.6 (inactive) | 103 (inactive)
12 | CC(Cc1ccc(O)c(O)c1)(NN)C(=O)O (stereo not drawn) [S-(-)-Carbidopa] | 106 | 112 | 91.7 (inactive) | 90 (inactive)
13 | CCC=CCC=CCC=CCC=CCCCCC(=O)O.[Na] [6(Z), 9(Z), 12(Z), 15(Z)-Octadecatetraenoic acid] | 102 | 91.9 | 106 (inactive) | 102 (inactive)
14 | Cc1cc(C)c(C=C2C(=O)Nc3ccccc32)[nH]1 [VEGF Receptor 2 Kinase Inhibitor III] | 100 | 105 | 91.1 (inactive) | 108 (inactive)
15 | Cl.c1ccc(C2CN3CCSC3=N2)cc1 (single isomer, unassigned; (-)) [(-)-Tetramisole hydrochloride] | 108 | 97.3 | 92.4 (inactive) | 98.7 (inactive)
16 | COc1cc(C(=O)OCCCCN=C(N)N)cc(OC)c1O | 103 | 95.8 | 102 (inactive) | 104 (inactive)
17 | Cc1cccc(Nc2cc(Cl)nc(SCC(=O)O)n2)c1C | 101 | 104 | 91.8 (inactive) | 97.6 (inactive)
18 | NC(N)=NCCC[C@H](N)C(=O)O [L-Arginine] | 102 | 107 | 93.7 (inactive) | 98.6 (inactive)
19 | CN(C)CCN(Cc1cccs1)c1ccccn1.Cl [Methapyrilene hydrochloride] | 112 | 95.7 | 93 (inactive) | 92.7 (inactive)
20 | NC(=O)c1ccc(-c2nc(-c3ccc4c(c3)OCCO4)c(-c3ccccn3)[nH]2)cc1 [Casein Kinase I Inhibitor, D4476] | 92.2 | 97 | 95.4 (inactive) | 127 (inactive)
21 | Nc1nc(=O)c2ncn(COC(CO)CO)c2[nH]1 [Ganciclovir] | 105 ± 4 | 99.6 ± 5.2 | 95.2 (inactive) | 99.6 (inactive)
22 | CC(=O)NC(C(=O)O)C(C)(C)SN=O (stereo not given) [S-Nitroso-N-acetylpenicillamine] | 105 | 109 | 90.5 (inactive) | 96.7 (inactive)
23 | CCCCCC=CCC=CCC1OC1CC=CCCCC(=O)O (stereo not given) [8,9-Epoxyeicosatrienoic acid] | 103 | 101 | 97.7 (inactive) | 104 (inactive)
24 | CCOC(=O)C(CCc1ccccc1)NC(C)C(=O)N1Cc2ccccc2CC1C(=O)O (stereo not given) [Quinapril] | 102 | 101 | 101 (inactive) | 101 (inactive)
25 | CCN(Cc1ccncc1)C(=O)C(CO)c1ccccc1 (stereo not given) [Tropicamide] | 104 ± 5.5 | 105 ± 8.1 | 98.4 (inactive) | 100 (inactive)

Row | SMILES | cell number [1] | cell number [2] | H1.0 immunofluorescence intensity [3] | H1.0 immunofluorescence intensity [4]
26 | Cn1c(=O)c2[nH]c(-c3ccc(S(=O)(=O)O)cc3)nc2n(C)c1=O [8-(p-Sulfophenyl)theophylline] | 101 | 109 | 93.8 (inactive) | 89 (inactive)
27 | Cc1ccc(-c2nn(C(C)(C)C)c3ncnc(N)c23)cc1 | 69.8 | 109 | 94.8 (inactive) | 188 (active)
28 | CCOc1nc2cccc(C(=O)O)c2n1Cc1ccc(-c2ccccc2-c2nn[nH]n2)cc1 [Candesartan] | 104 | 97.2 | 99.8 (inactive) | 99.7 (inactive)
29 | O=c1oc(Cl)c(Cl)c2ccccc12 [3,4-Dichloroisocoumarin] | 103 | 109 | 91.9 (inactive) | 88.1 (inactive)
30 | Cc1cnc(Nc2ccc(N3CCN(C)CC3)cc2)nc1Nc1cccc(S(=O)(=O)NC(C)(C)C)c1 | 31.4 | 98.6 | 97.9 (inactive) | 174 (active)
31 | CCC1C(=O)OCC1Cc1cncn1C.O=[N+]([O-])O (stereo not given) [Pilocarpine nitrate] | 98 | 86.9 | 98.7 (inactive) | 107 (inactive)
32 | CCN1C(=O)C=CC1=O [N-Ethylmaleimide] | 102 ± 5.4 | 97.2 ± 4.9 | 96.6 (inactive) | 91.7 (inactive)
33 | CCC(CO)Nc1nc(NCc2ccc(-c3ccccn3)cc2)c2ncn(C(C)C)c2n1 [CR8, (S)-Isomer] | 52.6 | 23.5 | 124 (active) | 128 (inactive)
34 | CC(=O)O.O=C(NCC1CCCCN1)c1cc(OCC(F)(F)F)ccc1OCC(F)(F)F (stereo not given) [Flecainide acetate] | 102 ± 3.6 | 101 ± 1.2 | 91.5 (inactive) | 107 (inactive)
35 | CCCCCCCCCCCCCC=CC(O)C(N)CO (stereo not given) [Sphingosine] | 103 ± 4.4 | 101 ± 6.5 | 96.9 (inactive) | 98.4 (inactive)
36 | CCCCC1(C2CCCC2)Cc2cc(OCC(=O)O)c(Cl)c(Cl)c2C1=O (stereo not drawn) [R(+)-Butylindazone] | 98.8 | 107 | 86.7 (inactive) | 91.3 (inactive)
37 | CCC1=CC2CN(C1)Cc1c([nH]c3ccccc13)C(C(=O)OC)(c1cc3c(cc1OC)N(C)C1C(O)(C(=O)OC)C(OC(C)=O)C4(CC)C=CCN5CCC31C54)C2 (stereo not given) [Vinorelbine] | 56.9 ± 1.3 | 9.75 ± 0.33 | 167 (active) | 153 (active)
38 | CCCCCC(=O)CCC1C(O)CC(O)C1CC=CCCCC(=O)O (stereo not given) [13,14-Dihydro-15-keto-prostaglandin F2a] | 99.9 | 94 | 90.1 (inactive) | 98.2 (inactive)
39 | O=c1cc(N2CCOCC2)nc2c3ccccc3ccn12 | 95.2 | 91.4 | 94.7 (inactive) | 111 (inactive)
40 | CCCCCN(CCCCC)C(=O)C(CCC(=O)[O-])NC(=O)c1ccc(Cl)c(Cl)c1.[Na+] (stereo not given) [Lorglumide sodium] | 103 | 107 | 100 (inactive) | 89.8 (inactive)
41 | CN(C)[C@@H](CCOc1cccc2ccccc12)c1ccccc1.Cl | 90.3 | 92.4 | 104 (inactive) | 142 (active)
42 | CCCCCCN(CCCCCC)C(=O)Cc1c(-c2ccc(F)cc2)[nH]c2ccccc12 [N,N-Dihexyl-2-(4-fluorophenyl)indole-3-acetamide] | 95.6 | 102 | 93.3 (inactive) | 94.3 (inactive)
43 | O=C(O)CCCC=CCC=CC=CC(O)CC=CCCCCCO (stereo not given) | 101 | 92.6 | 98.3 (inactive) | 101 (inactive)
44 | Cc1cc2cc3c(C)cc(=O)oc3c(C)c2o1 [4,5',8-Trimethylpsoralen] | 97.9 | 102 | 97.2 (inactive) | 87.5 (inactive)
45 | CC(C)(C)NCC(O)COc1nsnc1N1CCOCC1.O=C(O)C=CC(=O)O [(S)-Timolol maleate] | 106 | 105 | 87.4 (inactive) | 97.9 (inactive)
46 | COc1cc2nccc(Oc3ccc(NC(=O)Nc4cc(C)on4)c(Cl)c3)c2cc1OC [Tivozanib] | 79.2 | 101 | 99 (inactive) | 116 (inactive)
47 | CCCCCC(O)CCC1C(O)CC(=O)C1CCCCCCC(=O)O (stereo not given) [13,14-Dihydro-prostaglandin E1] | 97.1 | 104 | 94.9 (inactive) | 103 (inactive)
48 | c1ccc(CNc2nc(NCc3ccccc3)c3ccccc3n2)cc1 [N~2~,N~4~-dibenzyl-2,4-quinazolinediamine] | 33.7 | 39 | 156 (active) | 88.7 (inactive)
49 | CCN(Cc1ccccc1)C(=O)Cn1c(=O)n(C)c2cnc(-c3ccccc3)nc21 | 75.1 | 17.6 | 156 (active) | 123 (inactive)
50 | COc1cc2nc(N3CCN(C(=O)C4COc5ccccc5O4)CC3)nc(N)c2cc1OC.CS(=O)(=O)O (stereo not given) [Doxazosin mesylate] | 99.9 | 103 | 95.5 (inactive) | 110 (inactive)
